From PubChem BioAssay
Hits are enriched below; roughly 11% of the tested compounds scored in any of these assays.
BAZ2B inh – inhibitors of human BAZ2B bromodomain | AlphaScreen BAZ2B-H3K14Ac peptide displacement | Potency, µM (doses to about 114 µM), for inactives: top-dose activity change, negative = inhibition, usual class: inhibitors | Q9UIF8 | hit rate 4.4% among 360,000; further: on the % scale 0 is the no-effect control and ±100 the full control effect; nearly all actives have a fitted effect of over 60% in size
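AlphaScreen luminescence quantifies BAZ2B engagement of H3K14Ac peptide; the protein and biotinylated peptide are both at 50 nM final, buffer PBS pH 7.4 with 0.01% Tween-20, all steps at room temperature.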
G9a inh – inhibitors of human histone lysine methyltransferase G9a. G9a H3K9 monomethylation, AlphaScreen, 2 h. Q96KQ7. Potency, µM (series often up to 102 µM), for the others: top-dose activity, negative = inhibition, hits mostly inhibitors. hit rate 8.8% among 350,000; further: on the % scale 0 is the no-effect control and ±100 the full control effect; nearly all actives have a fitted effect of over 75% in size
Target sequence (Q96KQ7 913-1193 limits assumed): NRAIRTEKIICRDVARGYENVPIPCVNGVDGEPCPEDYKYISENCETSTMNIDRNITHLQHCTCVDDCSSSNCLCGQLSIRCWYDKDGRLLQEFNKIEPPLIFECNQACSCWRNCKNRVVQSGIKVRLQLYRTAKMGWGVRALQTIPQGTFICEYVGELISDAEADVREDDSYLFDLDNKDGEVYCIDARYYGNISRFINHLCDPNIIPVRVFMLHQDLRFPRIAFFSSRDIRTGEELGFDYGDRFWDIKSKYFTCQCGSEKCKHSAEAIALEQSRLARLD
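AlphaScreen detection with an anti-monomethyl H3K9 antibody quantified product after a 2 h room-temperature reaction containing 500 nM biotinylated H3K9 peptide, 20 µM SAM and 20 nM enzyme, which had been preincubated 15 min with compound.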
L3MBTL1 inh – inhibitors of human L3MBTL1; AlphaScreen L3MBTL1–H3K9me1 peptide binding; Q9Y468; Potency, µM (titrated, usually from 57.1 µM), without a hit: at the top dose activity, negative = inhibition, hits mostly inhibitors; hit rate 0.66% among 230,000; further: on the % scale 0 is the no-effect control and ±100 the full control effect; nearly all actives have a fitted effect of over 60% in size
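First, the protein-peptide complex forms for 30 min at room temperature (L3MBTL1 50 nM, biotinylated H3K9me1 peptide 75 nM). Next, compounds are pin-transferred and incubated 30 min. Finally, AlphaScreen beads are added and read after 30 min.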
JMJD2A Tudor – inhibitors of human JMJD2A Tudor domain; O75164; AlphaScreen JMJD2A-Tudor / H3K4me3 peptide binding; Potency, µM (titrated, usually from 114 µM), for inactives: top-dose activity change, negative = inhibition, hits mostly inhibitors; hit rate 4.4% among 390,000; AID 504339; further: on the % scale 0 is the no-effect control and ±100 the full control effect; nearly all actives have a fitted effect of over 50% in size
HP1b chromo inh – HP1-beta chromodomain-methylated histone interaction inhibition; AlphaScreen HP1-beta / biotin-H3K9me3 peptide binding; Potency, µM (titrated, usually from 114 µM), inactives show at the top dose activity change, negative = inhibition, usual class: inhibitors; hit rate 0.56% among 390,000; AID 540317; further: nearly all actives have a fitted effect of over 70% in size
Target sequence (P83916 whole entry, looked up): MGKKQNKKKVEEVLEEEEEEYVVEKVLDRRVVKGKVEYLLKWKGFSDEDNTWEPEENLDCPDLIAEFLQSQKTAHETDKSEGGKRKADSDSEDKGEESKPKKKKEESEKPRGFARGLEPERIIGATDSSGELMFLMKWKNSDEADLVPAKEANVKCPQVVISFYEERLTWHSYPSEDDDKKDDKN
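Compound inhibition of the preformed complex between 50 nM HP1-beta and 50 nM biotinylated H3K9me3 peptide was read by AlphaScreen. Buffer was PBS pH 7.4 with 0.01% Tween-20. Incubations ran 30 min at room temperature, with 10 ug/mL donor/acceptor beads.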
Active calls of the source: *; u = inconclusive; x = no result given; [ ] = dose if it differs, or a comment. The call rests on the fitted dose curve; in most records, active means well fitted inhibition curve with a large enough effect; inconclusive means small, poorly fitted or top-dose-only effect; inactive means no such curve, though single readings can be large or run the other way. Potency means the concentration at half of the fitted maximal effect.

SMILES	BAZ2B inh	G9a inh	L3MBTL1 inh	JMJD2A Tudor	HP1b chromo inh
CCOc1ccc(N(C)C(=O)CS(=O)(=O)c2cccc3nsnc23)cc1	5.5%	1.2%[59 µM]	x	-6.5%	23.4%[57 µM]
O=C(CN1C(=O)NC2(CCCC2)C1=O)NCCN1C(=O)S/C(=C\c2ccccc2F)C1=O	17.7%	-22.4%	8.3%	-8.3%	18.6%
Nc1c(C(=O)NCc2ccccc2)nnn1Cc1cccc(Br)c1	-5.2%	4.2%[59 µM]	x	-18.2%	16.6%
CCCN1CCc2c(sc(NC(=O)c3ccc(S(=O)(=O)N4CCN(C(=O)OCC)CC4)cc3)c2C(N)=O)C1	-19.7%	u	x	-30.1%	18.4%
CCOC(=O)N1CCN(C(=O)c2ccc(Cn3c(=S)[nH]c4cc5c(cc4c3=O)OCO5)cc2)CC1	9.9%	7.08µM*	5.5%	u	10.8%
COCCn1c(SCC(=O)N2CCCCC2)nc2ccccc2c1=O	-34.2%	u	1.9%	-11.5%	22.5%
COc1ccc(C(CC(=O)O)NC(=O)COc2cc(C)ccc2C)cc1OC (stereo not given)	x	31.6µM*	x	-12.7%	3.9%
CC(=O)NS(=O)(=O)c1ccc(NC(=O)/C=C/c2ccc(C)o2)cc1	-20.3%	22.4µM*	u	35.5µM*	u
Cc1ccccc1-c1noc(-c2ccc(NCc3ccco3)c([N+](=O)[O-])c2)n1	-4.2%	u	x	u	35.7%
O=C(CSc1n[nH]c(-c2ccco2)n1)N1c2ccccc2Sc2ccccc21	56.2µM*	50.1µM*	-23.9%	-26.1%	-10.4%
COc1ccc(Cl)cc1NC(=O)CCc1c(C)nc2c(c1C)c(=O)n(C)c(=O)n2C	-22.7%	-5.4%[59 µM]	x	-3.0%	34.2%
Cc1nc(N/N=C/c2ccc(O)cc2O)cc(N2CCOCC2)n1	44.7µM*	20.5%	-21.3%	79.4µM*	33.1%
COC(=O)c1ccc(CSc2nnc3n(Cc4ccccc4OC)c(=O)c4ccccc4n23)o1	-31.6%	44.7µM*	-4.6%	-22.6%	10.3%
CCOC(=O)c1cccc(NC(=S)NC(=O)c2cccnc2)c1	-19.3%	50.1µM*	-2.4%	-8.3%	30.5%
CC(=O)c1cccc(S(=O)(=O)NC(C)C2CC3CCC2C3)c1 (stereo not given)	-5.2%	50.1µM*	x	-21.6%	12.1%
CCn1c(-c2ccc3ncccc3c2)n[nH]c1=S	3.0%	10µM*	1.6%	5.01µM*	29.4%
CC(CNC(=O)c1cnn(-c2ccc(F)cc2)c1-n1cccc1)c1ccccc1 (stereo not given)	-0.2%	15.8%[59 µM]	x	-16.6%	41.5%
CCCn1c(NCc2ccccn2)nc2ccccc21	56.2µM*	5.62µM*	-14.9%	20µM*	12.0%
FC(F)(F)c1cccc(CN2CCN(c3ncccn3)CC2)c1	x	x	x	-16.1%	49.6%
CC(C)NC(=O)Cn1c(=O)nc(-c2ccccc2)c2ccccc21	0.4%	1.0%[59 µM]	x	-2.0%	11.1%
CCc1ccccc1NC(=O)Cn1nc(C)n2cccc2c1=O	-27.6%	10.9%	x	-34.2%	11.4%[57 µM]
NC(=O)NCCC1=CCCCC1	0.9%	23.5%[59 µM]	x	-17.9%	29.6%
Oc1ccc(N=Nc2ccccc2C(F)(F)F)c2cccnc12	5.62µM*	14.8%[2.33 µM]	x	10µM*	1.8%
CN(C)CCN1C(=O)c2oc3ccc(F)cc3c(=O)c2C1c1ccncc1 (stereo not given)	5.2%	-13.5%[59 µM]	1.8%	2.8%	28.3%
CCCCNC(=O)c1ccc2c(c1)NC(=O)C(CS(=O)(=O)Cc1cccc(C)c1)N2 (stereo not given)	9.9%[57.1 µM]	14.1µM*	x	-12.0%	48.3%
SMILES	BAZ2B inh	G9a inh	L3MBTL1 inh	JMJD2A Tudor	HP1b chromo inh
CCOc1ccc(C(=O)NCCn2cc(SCC(=O)Nc3ccccc3)c3ccccc32)cc1	-25.5%	-34.0%[59 µM]	x	-18.7%	11.2%
Cc1nc(-c2ccc([S+](=O)([O-])N3CCN([S+](=O)([O-])c4c(F)cccc4F)CC3)s2)cs1	x	x	x	-10.3%	x
COc1ccc(CNC(=O)c2ccc3c(c2)NC(=O)C(C)S3)cc1 (stereo not given)	-20.6%	10µM*	-8.6%	-25.3%	-15.2%
Cc1ccc(CN(Cc2ccco2)C(=O)COc2cc(C)c(Cl)c(C)c2)cc1	30.5%	48.1%[59 µM]	x	37.2%	61.3%
COc1ccc(COC(=O)Nc2c(SC)nsc2SC)cc1	5.1%	-30.6%	-6.3%	-9.2%	35.2%
CC(C)C1Cc2c(C#N)c(N)n(C)c(=S)c2CO1 (stereo not given)	-12.6%	50.1µM*	-2.5%	-12.3%	25.3%
